Active and inactive are the calls of the source. How the source made its calls: active means hit-call score of the fitted dose curve at least 0.9, where 1 is the maximum; inactive means score below 0.9.

Read-out in experiment [1]: Macrophage colony-stimulating factor (MCSF), CSF1 (gene 1435)
Put plainly: BSK_hDFCGF_MCSF: BioMAP Diversity Plus: hDFCGF Assay for Macrophage colony-stimulating factor (MCSF) Biomarker Activity (AID 2283060). Particulars: primary human foreskin fibroblasts; actives raise or lower the signal. The gist of the method:
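Human foreskin primary fibroblasts were treated with test chemical for 24 h, and M-CSF was then measured by ELISA. Data were fitted bidirectionally against DMSO as the negative control and activity baseline.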

Experiment [2] in a line: BSK_hDFCGF_SRB: Viability Assessment in the BioMAP Diversity Plus: hDFCGF Assay (AID 2283061).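 Further: cells exposed to compound for 24 h before the read.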 Particulars: primary human foreskin fibroblasts. The gist of the method:
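Human foreskin primary fibroblasts were treated with compound and assessed 24 h after dosing. Total protein was measured by sulforhodamine B staining (0.1% SRB after 10% TCA fixation, 560 nm read) as a cytotoxicity marker, with bidirectional fitting against DMSO baseline.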

Read-out in experiment [3]: TIMP metallopeptidase inhibitor 1 (TIMP1), TIMP1 (gene 7076)
Put plainly: BSK_hDFCGF_TIMP1: BioMAP Diversity Plus: hDFCGF Assay for TIMP metallopeptidase inhibitor 1 (TIMP1) Biomarker Activity (AID 2283062). Particulars: primary human foreskin fibroblasts; actives raise or lower the signal. The gist of the method: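 Primary human foreskin fibroblasts in the hDFCGF system were dosed with compound for 24 h, then TIMP-1 was measured by ELISA. Activity was fitted bidirectionally relative to DMSO control; parallel SRB staining assessed cytotoxicity.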

Read-out in experiment [4]: Monokine induced gamma interferon (MIG), CXCL9 (gene 4283)
Put plainly: BSK_hDFCGF_MIG: BioMAP Diversity Plus: hDFCGF Assay for Monokine induced gamma interferon (MIG) Biomarker Activity (AID 2283063). Particulars: primary human foreskin fibroblasts; actives raise or lower the signal. The gist of the method: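 ELISA read-out of MIG from primary human dermal fibroblasts 24 h post-dosing. Gain or loss of signal fitted bidirectionally, DMSO as baseline.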

Read-out in experiment [5]: Matrix Metallopeptidase 1 (MMP1), MMP1 (gene 4312)
Put plainly: BSK_hDFCGF_MMP1: BioMAP Diversity Plus: hDFCGF Assay for Matrix Metallopeptidase 1 (MMP1) Biomarker Activity (AID 2283064). Particulars: primary human foreskin fibroblasts; actives raise or lower the signal. The gist of the method: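 hDFCGF primary fibroblasts (human foreskin); chemical added; 24 h; MMP1 by ELISA; bidirectional fit vs DMSO.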

Read-out in experiment [6]: Vascular cell adhesion molecule 1 (VCAM1), VCAM1 (gene 7412)
Put plainly: BSK_hDFCGF_VCAM1: BioMAP Diversity Plus: hDFCGF Assay for Vascular cell adhesion molecule 1 (VCAM1) Biomarker Activity (AID 2283065).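 On AC50: VCAM-1 protein level quantified by ELISA after 24 h chemical exposure.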 Particulars: primary human foreskin fibroblasts; actives raise or lower the signal. The method in brief: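 Primary human foreskin fibroblasts (hDFCGF system) were dosed with chemical and VCAM-1 was measured by ELISA 24 h later. Bidirectional curve fitting used DMSO as negative control and activity baseline.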

Read-out in experiment [7]: Plasminogen activator inhibitor-1 (PAI1), SERPINE1 (gene 5054)
Put plainly: BSK_hDFCGF_PAI1: BioMAP Diversity Plus: hDFCGF Assay for Plasminogen activator inhibitor-1 (PAI1) Biomarker Activity (AID 2283066). The conditions noted are these: primary human foreskin fibroblasts; actives raise or lower the signal. The gist of the method: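 PAI-1 levels, determined by ELISA, served as the endpoint in human foreskin fibroblast cultures exposed to compound for 24 h, with DMSO as baseline.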

Read-out in experiment [8]: Intercellular Adhesion Molecule 1 (ICAM1), ICAM1 (gene 3383)
Put plainly: BSK_KF3CT_ICAM1: BioMAP Diversity Plus: KF3CT Assay for Intercellular Adhesion Molecule 1 (ICAM1) Biomarker Activity (AID 2283067). The conditions noted are these: primary human keratinocytes with fibroblasts; actives raise or lower the signal. The gist of the method:
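Human keratinocyte plus foreskin fibroblast primary co-culture was exposed to chemical for 24 h. ICAM-1 was then quantified by ELISA, and the data were fit bidirectionally against DMSO as the negative control and baseline.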

Read-out in experiment [9]: Interferon-gamma inducible Protein 10 (IP10), CXCL10 (gene 3627)
Put plainly: BSK_KF3CT_IP10: BioMAP Diversity Plus: KF3CT Assay for Interferon-gamma inducible Protein 10 (IP10) Biomarker Activity (AID 2283068). The conditions noted are these: primary human keratinocytes with fibroblasts; actives raise or lower the signal. The method in brief:
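ELISA read-out of IP-10 after 24 h chemical dosing of human skin primary co-culture (keratinocytes, foreskin fibroblasts). Gain or loss of signal relative to DMSO, bidirectional curve fit.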

Experiment [10] is described as follows: BSK_KF3CT_SRB: Viability Assessment in the BioMAP Diversity Plus: KF3CT Assay (AID 2283069).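 Further: fitted for both signal gain and loss against DMSO baseline.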 Particulars: primary human keratinocytes with fibroblasts. The method in brief: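 Keratinocytes co-cultured with foreskin fibroblasts (human primary); chemical added, 24 h; fix 10% TCA, stain 0.1% SRB, A560. Bidirectional fit vs DMSO.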
Read-out in experiment [11]: Interleukin-1 alpha (IL1a), IL1A (gene 3552)
Put plainly: BSK_KF3CT_IL1a: BioMAP Diversity Plus: KF3CT Assay for Interleukin-1 alpha (IL1a) Biomarker Activity (AID 2283070). The conditions noted are these: primary human keratinocytes with fibroblasts; actives raise or lower the signal. The method in brief: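 Chemicals were dosed onto co-cultured human keratinocytes and foreskin fibroblasts, IL-1a was quantified by ELISA at 24 h, and activity was fitted in both directions relative to DMSO controls.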

Read-out in experiment [12]: TIMP metallopeptidase inhibitor 2 (TIMP2), TIMP2 (gene 7077)
Put plainly: BSK_KF3CT_TIMP2: BioMAP Diversity Plus: KF3CT Assay for TIMP metallopeptidase inhibitor 2 (TIMP2) Biomarker Activity (AID 2283071). Particulars: primary human keratinocytes with fibroblasts; actives raise or lower the signal. The method in brief:
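Keratinocyte–fibroblast co-culture, 24 h exposure; TIMP-2 ELISA, DMSO-normalised bidirectional fit. Parallel SRB (0.1%, TCA-fixed, 560 nm) total-protein staining gauges cytotoxicity.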

Read-out in experiment [13]: C-C motif chemokine 2 (Homo sapiens) (UniProt P13500)
Put plainly: BSK_KF3CT_MCP1: BioMAP Diversity Plus: KF3CT Assay for Monocyte Chemoattractant Protein 1 (MCP1/CCL2) Biomarker Activity (AID 2283073). The conditions noted are these: primary human keratinocytes with fibroblasts; actives raise or lower the signal. The gist of the method: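 Human keratinocyte plus foreskin fibroblast primary co-culture exposed to chemical for 24 h. MCP-1 levels measured by ELISA. Bidirectional curve fitting relative to DMSO negative control as baseline.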

Read-out in experiment [14]: Matrix Metallopeptidase 9 (MMP9), MMP9 (gene 4318)
Put plainly: BSK_KF3CT_MMP9: BioMAP Diversity Plus: KF3CT Assay for Matrix Metallopeptidase 9 (MMP9) Biomarker Activity (AID 2283074).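 On AC50: MMP9 protein level quantified by ELISA in the co-culture.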 The conditions noted are these: primary human keratinocytes with fibroblasts; actives raise or lower the signal. The method in brief:
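Human keratinocyte/foreskin fibroblast co-culture; compound added; 24 h; MMP-9 by ELISA; bidirectional fit vs DMSO baseline.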

Read-out in experiment [15]: urokinase plasminogen activator (uPA), PLAU (gene 5328)
Put plainly: BSK_KF3CT_uPA: BioMAP Diversity Plus: KF3CT Assay for urokinase plasminogen activator (uPA) Biomarker Activity (AID 2283075). The conditions noted are these: primary human keratinocytes with fibroblasts; actives raise or lower the signal. The gist of the method: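 ELISA readout of uPA, analyzed for signal gain or loss relative to DMSO, from a human primary keratinocyte–foreskin fibroblast co-culture measured 24 h after chemical treatment.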

Read-out in experiment [16]: CD40, CD40 (gene 958)
Put plainly: BSK_LPS_CD40: BioMAP Diversity Plus: LPS Assay for CD40 Biomarker Activity (AID 2283076). The conditions noted are these: primary human HUVEC with PBMC; actives raise or lower the signal. The gist of the method: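 Primary human umbilical vein endothelial cells co-cultured with peripheral blood mononuclear cells, LPS-stimulated, were dosed with chemical and read 24 h later. CD40 levels were measured by ELISA and fitted bidirectionally against DMSO as negative control and baseline.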

Read-out in experiment [17]: E-selectin (Homo sapiens) (UniProt P16581)
Put plainly: BSK_LPS_Eselectin: BioMAP Diversity Plus: LPS Assay for Eselectin Biomarker Activity (AID 2283077). Particulars: primary human HUVEC with PBMC; actives raise or lower the signal. The gist of the method:
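Human umbilical vein endothelial cells co-cultured with peripheral blood mononuclear cells under LPS stimulation; E-selectin measured by ELISA 24 h after chemical dosing. Activity fitted bidirectionally against DMSO as negative control and baseline.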

Read-out in experiment [18]: Interleukin-8 (IL8), CXCL8 (gene 3576)
Put plainly: BSK_LPS_IL8: BioMAP Diversity Plus: LPS Assay for Interleukin-8 (IL8) Biomarker Activity (AID 2283078). Particulars: primary human HUVEC with PBMC; actives raise or lower the signal. The gist of the method:
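Human umbilical vein endothelial cells co-cultured with PBMC were stimulated with LPS; IL-8 levels were measured by ELISA 24 h after chemical dosing. Activity was fitted bidirectionally against DMSO as negative control and baseline.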

Experiment [19] can be described thus: BSK_LPS_SRB: Viability Assessment in the BioMAP Diversity Plus: LPS Assay (AID 2283079).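 Further: total protein by sulforhodamine B absorbance as a cytotoxicity measure; measured one day after compound addition; fitted in both directions against DMSO so loss or gain of signal counts.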 Particulars: primary human HUVEC with PBMC. The method in brief:
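Human umbilical vein endothelial cells co-cultured with PBMC (LPS system) were dosed for 24 h. Total protein was stained with 0.1% sulforhodamine B after 10% TCA fixation, read at 560 nm, and fitted bidirectionally against DMSO baseline.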

Read-out in experiment [20]: Transforming growth factor beta 1 (TGFb1), TGFB1 (gene 7040)
Put plainly: BSK_KF3CT_TGFb1: BioMAP Diversity Plus: KF3CT Assay for Transforming growth factor beta 1 (TGFb1) Biomarker Activity (AID 2283072). The conditions noted are these: primary human keratinocytes with fibroblasts; actives raise or lower the signal. The gist of the method: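 Signal changes in either direction, relative to DMSO, define activity here. TGF-b1 is read by ELISA from a human keratinocyte-fibroblast co-culture 24 h post-dose.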

Chain of E-selectin (Homo sapiens) (P16581 whole entry, looked up): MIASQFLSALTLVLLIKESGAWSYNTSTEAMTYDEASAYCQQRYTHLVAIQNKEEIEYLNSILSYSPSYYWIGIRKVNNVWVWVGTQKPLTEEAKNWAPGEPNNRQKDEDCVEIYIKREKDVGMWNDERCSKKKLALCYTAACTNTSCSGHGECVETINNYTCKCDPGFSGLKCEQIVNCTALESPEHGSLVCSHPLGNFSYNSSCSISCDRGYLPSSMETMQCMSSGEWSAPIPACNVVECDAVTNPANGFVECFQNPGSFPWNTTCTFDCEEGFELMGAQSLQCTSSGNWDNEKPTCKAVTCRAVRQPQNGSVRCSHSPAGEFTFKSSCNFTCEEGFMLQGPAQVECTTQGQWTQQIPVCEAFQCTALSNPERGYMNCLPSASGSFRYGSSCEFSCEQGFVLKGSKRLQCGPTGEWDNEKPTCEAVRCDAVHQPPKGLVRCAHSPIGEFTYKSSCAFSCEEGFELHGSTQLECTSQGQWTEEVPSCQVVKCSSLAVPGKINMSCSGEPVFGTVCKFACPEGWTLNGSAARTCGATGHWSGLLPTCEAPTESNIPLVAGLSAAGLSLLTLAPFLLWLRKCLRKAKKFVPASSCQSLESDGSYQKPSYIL

`O=S(=O)(F)C(F)(F)C(F)(F)C(F)(F)C(F)(F)C(F)(F)C(F)(F)C(F)(F)C(F)(F)F`: the outcome in experiment [1], in experiment [2], in experiment [3], in experiment [4], in experiment [5] and in experiment [6] was inactive. The outcome in [7], in experiment [8], in experiment [9], in experiment [10], in experiment [11] and in experiment [12] was inactive. Further, the outcome in experiment [13], in experiment [14], in [15], in experiment [16], in [17] and in experiment [18] was inactive. Moreover, the result in [19] was inactive.

Consider `CCCCCCCc1ccc(O)cc1`, for which the AC50 in experiment [1] is 20 µM (active); in experiment [2], 30 µM (active); in [3] it was 32.5 µM (active); in experiment [4], 28.5 µM (active); in experiment [5], 33.6 µM (active); in experiment [6], 20.7 µM (active). In addition, the AC50 in experiment [7] is 30.3 µM (active); in experiment [8] it was 33.3 µM (active); in experiment [9], 29 µM (active); in [10] it was 30.7 µM (active); in experiment [11], 30.4 µM (active); in experiment [12] it was 32.2 µM (active). Moreover, the AC50 in experiment [20] was 31.7 µM (active); in [13], 29.6 µM (active); in [14], 30.5 µM (active); in experiment [16], 30.9 µM (active); in experiment [17], 35.8 µM (active); in experiment [18], 35.1 µM (active). The AC50 in [19] was 37.2 µM (active).

Consider `O=c1ssc(Cl)c1Cl`, for which the half-maximal activity concentration (AC50) was 3.29 µM (active) in experiment [1]; 2.71 µM (active) in [2]; 2.65 µM (active) in [3]; 5.86 µM (active) in experiment [4]; 4.13 µM (active) in [5]; 4 µM (active) in experiment [6]. For the same compound, the concentration at half-maximal activity (AC50) in experiment [7] was 4.05 µM (active); in experiment [8], 5.46 µM (active); in [9] it was 7.06 µM (active); in experiment [10] it was 2.83 µM (active); in [11], 3.02 µM (active); in [12], 2.71 µM (active). Besides, the AC50 in [20] is 20 µM (active); in experiment [13], 2.98 µM (active); in [14], 5.92 µM (active); in experiment [15], 5.59 µM (active); in experiment [16], 3.38 µM (active); in [17], 6.46 µM (active). Also, the AC50 in experiment [18] is 7.38 µM (active); in experiment [19], 5.34 µM (active).

As usually defined, the AC50 is the concentration giving half of the maximal activity seen.

The values above are taken from PubChem BioAssay (EPA / NIEHS).
